The values below come from paper PMC8384837, “Expanding the binding specificity for RNA recognition by a PUF domain”.

Holding throughout (test): yeast three-hybrid, YBZ-1, SC-Leu-His + 0.5 mM 3-AT, 4 days
What all share (details): tags: N-Gal4 AD-HA kept; label: inside an RPR1-promoter hybrid RNA with tandem MS2 sites; ssRNA

One assay has as its target PUM1 PUF domain R3-RSH (Homo sapiens, UniProt Q14671 828-1176, C935R;R936S;Q939H). The method, boiled down: (§1)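 Matching RNA elements and Pumilio-1 PUF domain libraries, randomized at the three base-contacting residues of every repeat, were co-expressed from a centromeric plasmid in strain YBZ-1 (LexA–MS2 coat fusion, HIS3 reporter). The repeat regions were PCR-amplified and Illumina-sequenced from cells grown four days on SC-Leu (input) or SC-Leu-His + 0.5 mM 3-AT (selection). The interaction score is the log change in variant frequency from input to selection. It is computed in log2, with a pseudocount of 1 for absent variants.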

A further assay addresses PUM1 PUF domain R8-KRL (Homo sapiens, UniProt Q14671 828-1176, N1122K;Y1123R;Q1126L). The method, boiled down: as §1
The target of another assay is PUM1 PUF domain R4-NRM (Homo sapiens, UniProt Q14671 828-1176, H972R;Q975M). The gist of the method:
as §1

In another assay the target is PUM1 PUF domain R8-QWR (Homo sapiens, UniProt Q14671 828-1176, N1122Q;Y1123W;Q1126R). The gist of the method: as §1
The target in another assay is PUM1 PUF domain R4-RHA (Homo sapiens, UniProt Q14671 828-1176, N971R;Q975A). The method, boiled down:
as §1

The next assay has as its target PUM1 PUF domain R5-RYW (Homo sapiens, UniProt Q14671 828-1176, C1007R;R1008Y;Q1011W). The gist of the method:
as §1

The target in the next assay is PUM1 PUF domain R5-DQQ (Homo sapiens, UniProt Q14671 828-1176, C1007D;R1008Q). The gist of the method:
as §1

For a further assay, the target named is PUM1 PUF domain R8-RWN (Homo sapiens, UniProt Q14671 828-1176, N1122R;Y1123W;Q1126N). The gist of the method:
as §1

Another assay concerns the target PUM1 PUF domain R2-RKA (Homo sapiens, UniProt Q14671 828-1176, N899R;Y900K;Q903A). The gist of the method:
as §1

The target in another assay is PUM1 PUF domain R7-LTC (Homo sapiens, UniProt Q14671 828-1176, S1079L;N1080T;E1083C). The gist of the method:
as §1

For “GGCUAGAACUAGUGGAUCCCCCGGCGCCCGGCGGCUCGAGCCCGGGUAAGUGUAAUUAGUCUGCAUGCCGCCGGGCGCCAUGCCUGCAGGUCGACUCUAGAAAACAUG”, the binding signal in the assay with PUM1 PUF domain R3-RSH is 3.41 log2 enrichment (interaction score).
In the case of “GGCUAGAACUAGUGGAUCCCCCGGCGCCCGGCGGCUCGAGCCCGGGUAAGUGUAAAUAGUCUGCAUGCCGCCGGGCGCCAUGCCUGCAGGUCGACUCUAGAAAACAUG”, the binding signal in the assay with PUM1 PUF domain R8-KRL is 1.26 log2 enrichment (interaction score); with PUM1 PUF domain R4-NRM it was 3.21 log2 enrichment (interaction score); with PUM1 PUF domain R8-QWR it was 4.74 log2 enrichment (interaction score); with PUM1 PUF domain R4-RHA, 3.02 log2 enrichment (interaction score); in the assay with PUM1 PUF domain R5-RYW, 2.33 log2 enrichment (interaction score); in the assay with PUM1 PUF domain R5-DQQ, 2.81 log2 enrichment (interaction score). The binding signal with PUM1 PUF domain R8-RWN is 4.57 log2 enrichment (interaction score).
For the sequence “GGCUAGAACUAGUGGAUCCCCCGGCGCCCGGCGGCUCGAGCCCGGGUAAGCGUAAAUAGUCUGCAUGCCGCCGGGCGCCAUGCCUGCAGGUCGACUCUAGAAAACAUG”, the binding signal with PUM1 PUF domain R8-KRL was 3.37 log2 enrichment (interaction score); with PUM1 PUF domain R8-QWR, 5.32 log2 enrichment (interaction score); with PUM1 PUF domain R8-RWN, 0.65 log2 enrichment (interaction score).
In the case of “GGCUAGAACUAGUGGAUCCCCCGGCGCCCGGCGGCUCGAGCCCGGGUAAGUGUUAAUAGUCUGCAUGCCGCCGGGCGCCAUGCCUGCAGGUCGACUCUAGAAAACAUG”, the binding signal in the assay with PUM1 PUF domain R5-RYW is 3.92 log2 enrichment (interaction score).
Take “GGCUAGAACUAGUGGAUCCCCCGGCGCCCGGCGGCUCGAGCCCGGGUAAGUGUCAAUAGUCUGCAUGCCGCCGGGCGCCAUGCCUGCAGGUCGACUCUAGAAAACAUG”: in the assay with PUM1 PUF domain R5-DQQ, the binding signal was 5.11 log2 enrichment (interaction score).
Consider “GGCUAGAACUAGUGGAUCCCCCGGCGCCCGGCGGCUCGAGCCCGGGUAAGUGUAAAGAGUCUGCAUGCCGCCGGGCGCCAUGCCUGCAGGUCGACUCUAGAAAACAUG”, for which the binding signal with PUM1 PUF domain R2-RKA is 7.14 log2 enrichment (interaction score).
Regarding “GGCUAGAACUAGUGGAUCCCCCGGCGCCCGGCGGCUCGAGCCCGGGUAAGUUUAAAUAGUCUGCAUGCCGCCGGGCGCCAUGCCUGCAGGUCGACUCUAGAAAACAUG”, in the assay with PUM1 PUF domain R7-LTC, the binding signal was 3.36 log2 enrichment (interaction score).
